ALR H2O2 inh – inhibitors of human sulfhydryl oxidase ALR; P55789; purified ALR, DTT oxidation, H2O2 HRP-luminol luminescence; inhibition, % (concentration not given with the values); 290,000 compounds, 3.8% hits; AID 485317;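 active means mean replicate inhibition above about 79%, with every replicate also reaching it, limit read from the data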
Target sequence (P55789 whole entry, looked up): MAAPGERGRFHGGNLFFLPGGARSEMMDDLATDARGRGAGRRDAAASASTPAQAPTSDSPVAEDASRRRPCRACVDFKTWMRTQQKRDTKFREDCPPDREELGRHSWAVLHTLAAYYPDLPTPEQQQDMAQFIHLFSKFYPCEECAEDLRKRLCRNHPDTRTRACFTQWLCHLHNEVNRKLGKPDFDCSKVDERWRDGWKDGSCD
M18AAP inhibitor – blocks P. falciparum M18 aspartyl aminopeptidase; inhibition, % at 7.35 µM; 290,000 compounds, 1.2% hits; recombinant PfM18AAP, H-Glu-NHMec fluorogenic cleavage;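 active means inhibition above the campaign mean inhibition over all tested compounds plus 3 SD, cut at about 28% in these data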;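 further: 0% = plate median of test compound wells and 100% = 2 mM ZnCl2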
H9c2 protect – modulators protecting cardiomyocytes from myocardial damage | H9c2 cardiomyocytes, H2O2 injury protection, ATPLite, 2 h | protection from H2O2 cell death, % at 20 µM | 360,000 compounds, 0.63% hits;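 active means compounds giving at least 50% protection of heart cells from peroxide-induced death in the single-dose screen, raw or plate-pattern-corrected value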;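 further: 0% = DMSO wells with peroxide and 100% = DMSO wells without peroxide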
PfG6PD inh – PfG6PD (Plasmodium falciparum) enzyme inhibition; PfGluPho enzyme, NADPH resazurin-diaphorase fluorescence; inhibition, % at 20 µM; 350,000 compounds, 0.78% hits; AID 504690;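 active means inhibition reaching at least a set limit at 20 µM in the primary screen, cut at about 59% in these data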;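 further: 0% = DMSO wells with substrate and 100% = DMSO wells lacking glucose-6-phosphate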
PHOSPHO1 block – PHOSPHO1 (human) inhibition; Q8TCT1; inhibition, % at 13.3 µM; AID 1565; recombinant PHOSPHO1, absorbance phosphatase assay; 290,000 compounds, 1.1% hits; in the data active means inhibition above about 60%
Target sequence (Q8TCT1 whole entry, looked up): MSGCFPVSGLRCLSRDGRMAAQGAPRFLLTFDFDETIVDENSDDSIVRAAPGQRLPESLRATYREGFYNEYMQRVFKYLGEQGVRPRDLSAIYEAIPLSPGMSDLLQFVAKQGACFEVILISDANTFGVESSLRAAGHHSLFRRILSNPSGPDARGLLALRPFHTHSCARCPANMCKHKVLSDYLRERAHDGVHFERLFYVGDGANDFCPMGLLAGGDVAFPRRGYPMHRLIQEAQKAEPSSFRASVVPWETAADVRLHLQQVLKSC
PfG6PD confirm – PfG6PD inhibition, single-dose confirmed. shares compounds with PfG6PD inh. recombinant PfGluPho, NADPH-diaphorase-resazurin fluorescence. inhibition, % at 20 µM. 2,400 compounds, 34% hits;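 active means inhibition of at least 50% at 20 µM in any single replicate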;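 further: 0% = DMSO with substrate and 100% = DMSO lacking glucose-6-phosphate substrate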
Diaphorase 10uM – diaphorase inhibition or oxidation at 10 uM NADPH. shares compounds with PfG6PD inh. diaphorase-coupled resazurin reduction, fluorescence, NADPH 10 uM. inhibition, % at 20 µM. 820 compounds, 39% hits. AID 504862;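 active means average inhibition reaching 50% or more with the compound at 20 µM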;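 further: resorufin red fluorescence formed as diaphorase reduces resazurin using NADPH; 0% = DMSO with enzyme and 100% = DMSO without enzyme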
Diaph ctr 30uM – counter-screen for P. falciparum G6PD inhibitors: diaphorase inhibitors, oxidizers; 820 compounds, 29% hits; Diaphorase/resazurin coupled assay, resorufin fluorescence, 30 uM NADPH; AID 504863; shares compounds with PfG6PD inh; inhibition, % at 20 µM;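 active means inhibition averaging 50% or more, tested at 20 µM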;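 further: 0% = DMSO with enzyme and 100% = DMSO wells lacking diaphorase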
The depositor's hits bear a star; u = inconclusive; x = no result shown. This is a sample that favours compounds with a hit; in the whole collection about 5.6% have one here.

SMILES	ALR H2O2 inh	M18AAP inhibitor	H9c2 protect	PfG6PD inh	PHOSPHO1 block	PfG6PD confirm	others
CCn1cc(/C=N/NC(=O)c2ccc(C#N)cc2F)c2ccccc21	x	5.8	2.4	106.7*	32.6	89.3*	Diaphorase 10uM=81.0*;Diaph ctr 30uM=64.1*
CNCc1ccccc1Sc1cc(O)ccc1O	81.8*	13.8	3.3	92.2*	5.7	96.7*	Diaphorase 10uM=53.1*;Diaph ctr 30uM=17.7
Nc1ccc(N(CCO)CCO)cc1	97.2*	21.5	-8.3	62.7*	34.5	54.6*	Diaphorase 10uM=24.6;Diaph ctr 30uM=14.2
CCOC(=O)c1sc2nc(C3CC3)cc(-c3ccc(F)cc3)c2c1N	54.4	0.5	-9.5	6.9	39.9	x
O=C1CCC[C@@H]2[C@@H](Cc3ccccc3)[C@H](N3CCN(c4ccccc4)CC3)C[C@@H]3CCN1[C@@H]32	x	x	-2.4	107.0*	x	55.9*	Diaphorase 10uM=59.7*;Diaph ctr 30uM=46.6
COc1ccccc1C(=O)NCC(c1ccco1)N1CCc2ccccc21 (stereo not given)	x	x	-0.5	20.8	x	x
Cc1ccc(NC(=O)c2cc(N3C(=O)CCC3=O)ccc2N2CCCCC2)cc1	-1.1	-0.1	-10.9	29.5	-10.2	x
NC(=O)N/N=C/c1ccc(-n2nncc2-c2ccc(Cl)cc2)cc1	-1.5	-0.7	-2.7	77.0*	31.0	50.0*	Diaphorase 10uM=47.8;Diaph ctr 30uM=49.9
c1ccc(C2=Nn3c(nnc3-c3cc(-c4ccccc4)n[nH]3)SC2)cc1	x	5.2	18.7	59.9*	-43.5	10.7
COCCn1c(-c2ccc(OC)cc2)nc2ccccc21	-1.2	-10.4	-13.3	9.8	8.5	x
COc1cc(NC(=O)Nc2nc(C(N)Cc3ccc(C(F)(F)F)cc3)cs2)cc(OC)c1OC (stereo not given)	x	x	-8.4	x	x	x
CCn1c(SCC(=O)Nc2ccccc2)nc2c1c(=O)n(C)c(=O)n2C	-5.6	2.7	9.9	0.9	24.2	x
Cc1ccc(/C(C#N)=C\c2ccc(N3CCOCC3)o2)cc1	-20.4	-13.4	-11.2	72.2*	62.4*	-1.7
Clc1ccccc1-c1nnc2sc(-c3ccc4c(c3)OCO4)nn12	-3.0	0.2	2.6	62.6*	78.7*	40.9
COc1ccc(CN2CCN(Cc3ccc(CO)o3)CC2CCO)cc1C (stereo not given)	x	6.7	14.3	-13.1	34.0	x
O=C(CNC(=O)c1ccc(Cl)cc1)NC(CO)c1ccccc1 (stereo not given)	-8.3	-0.7	-4.6	-5.7	x	x
CCN1C[C@@H]2[C@@H]3C(=O)N(Cc4ccccc4)C(=O)[C@@H]3[C@](Cc3ccccc3)(C1=O)N2C(=O)c1ccc(Cl)cc1	x	x	-4.2	1.1	x	x
CCc1cc(C(=O)N(CC(C)C)c2c(N)n(Cc3ccccc3)c(=O)[nH]c2=O)sc1C	0.3	x	19.1	0.7	x	x
O=C(Cc1ccccc1)Nc1ccccc1Sc1ccccc1	-6.5	-3.4	-6.1	2.2	8.2	x
O=C(NNC(=S)Nc1ccccc1)c1ccccc1[N+](=O)[O-]	71.7	5.9	-1.4	-22.9	-71.3	x
Nc1ccccc1SCc1csc(-c2ccc(Cl)cc2)n1	98.4*	10.8	-8.8	60.3*	16.6	5.0
O=C(COC(=O)c1cc(S(=O)(=O)Nc2ccccc2Cl)ccc1O)Nc1ccc(F)c(F)c1F	47.2	x	-11.1	-3.1	x	x
CCOc1ccc(Cl)cc1-c1cc(C(=O)Nc2cc(OC)c(OC)c(OC)c2)[nH]n1	x	x	42.0	x	x	x
OCCN1CCN(c2nccn3ccnc23)CC1	x	x	10.3	x	x	x
Cc1cc(C)c2[nH]c(C(=O)Nc3ccc4c(c3)OCO4)cc2c1	-2.6	0.9	-1.5	60.6*	21.9	2.5
SMILES	ALR H2O2 inh	M18AAP inhibitor	H9c2 protect	PfG6PD inh	PHOSPHO1 block	PfG6PD confirm	others
Cc1ccc(-c2ccc(/C=C3\C(=O)ON=C3c3ccccc3)o2)c([N+](=O)[O-])c1	x	8.2	-15.7	70.1*	8.9	4.6
CC1=NOC(=O)/C1=C\c1ccc(-c2cc(Cl)ccc2Cl)o1	-0.6	23.7	-38.9	80.0*	11.3	10.7
O=C(CSc1nc2ncc(Cl)cc2[nH]1)NCC(=O)Nc1ccc(F)c(F)c1F	x	-13.5	0.6	79.0*	14.7	31.1
c1ccc(-n2ncc3c(NC4CCCCCC4)ncnc32)cc1	-5.5	x	-1.9	95.5*	35.7	20.5
CC1=C(C)CC(C(=O)Nc2ccc3c(c2)OCO3)C(C(=O)O)C1 (stereo not given)	-31.6	15.0	2.1	19.4	32.2	x
O=C(OCC(=O)N1CCOCC1)c1cncc(Br)c1	x	x	3.1	-11.5	x	x
COCCn1c2nc(=O)n(-c3ccccc3)c(=O)c-2nc2ccccc21	x	x	-3.8	59.2*	x	38.1
[O-]/[N+](=C/c1cccnc1)c1ccc(Br)cc1	x	-1.5	-15.0	104.6*	14.6	78.3*	Diaphorase 10uM=68.2*;Diaph ctr 30uM=33.5
O=C(CSc1nc(-c2ccccc2)cs1)NCCCN1CCCC1=O	-0.7	x	-7.2	8.1	x	x
CC(C)Cn1c([N+](=O)[O-])nc2c1c(=O)[nH]c(=O)n2C	-19.7	-14.0	4.1	71.3*	-1.5	55.3*	Diaphorase 10uM=35.6;Diaph ctr 30uM=37.2
Cc1ccc(C(C(=O)NC2CCCC2)N(C(=O)CCC(=O)Nc2cc(C)on2)c2ccccc2)cc1 (stereo not given)	x	-3.0	-1.5	1.4	-32.2	x
O=C(NNC(=S)NC(=O)c1ccccc1[N+](=O)[O-])c1ccc(Cl)cc1Cl	31.4	-4.8	9.4	-15.2	-77.5	x
O=C(O)CCCCCN1C(=O)C(O)=C(C(=O)/C=C/c2ccccc2)C1c1ccccc1[N+](=O)[O-] (stereo not given)	52.9	4.3	-0.1	-31.8	36.6	x
Cc1cc(C(=O)O)ccc1-n1c(C)cc(C=C2C(=O)c3ccccc3C2=O)c1C	-2.1	11.4	6.9	80.3*	-7.6	46.8*	Diaphorase 10uM=59.7*;Diaph ctr 30uM=41.0
CCC(C)c1ccccc1NC(=O)c1cc(C)no1 (stereo not given)	-11.8	-12.6	0.1	-10.0	26.1	x
O=[N+]([O-])c1cccc(CSC2=NCCN2S(=O)(=O)c2ccccc2)c1	u	-8.2	-6.6	71.6*	38.3	19.2
COc1cc(-c2nnc3n2N=C(c2ccccc2)CS3)cc(OC)c1OC	1.8	-13.9	45.5	97.5*	14.8	60.2*	Diaphorase 10uM=41.9;Diaph ctr 30uM=47.8
COC1=CC(=O)c2c(ccc3ncnc(N)c23)C1=O	x	x	-13.8	127.3*	x	108.2*	Diaphorase 10uM=99.4*;Diaph ctr 30uM=100.5*
Cn1c(C(=O)Nc2ccc3c(c2)OCCO3)cc2sccc21	-17.0	4.8	-12.2	65.8*	7.6	18.1
Clc1ccccc1-c1nnc2sc(CCc3ccccc3)nn12	-4.4	4.7	-5.2	60.0*	63.2*	21.5
Cn1c(NN)nc2sc3c(c2c1=O)CC(C)(C)OC3	-11.5	21.4	15.3	64.5*	-26.0	33.6
CCOc1ccc(-n2c(SCC(=O)Nc3ccc(C(=O)O)cc3)nc3ccccc3c2=O)cc1	x	-1.1	3.2	-36.4	x	x
CC1=CC(=O)C=C(C)C1=NOc1ccccc1[N+](=O)[O-]	12.9	-0.2	-18.6	68.9*	-10.6	-5.8
COc1ccc(NC(=O)CSCC(=O)N(C)Cc2cccc(OC)c2OC)cc1	-3.4	x	0.7	4.2	x	x
